G9a inh – G9a (human) methyltransferase inhibition; Q96KQ7; Potency, µM (doses to about 102 µM), hits mostly inhibitors; G9a H3K9 monomethylation, AlphaScreen, 2 h; 8.8% of 350,000 active; further: nearly all actives have a fitted effect of over 75% in size
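AlphaScreen read-out: biotin-H3K9 peptide (500 nM) methylation by 20 nM enzyme with 20 uM SAM, 2 h at room temperature after 15 min compound preincubation; anti-monomethyl H3K9 antibody plus donor/acceptor beads, 10 min dark.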
Sfp PPTase inh – blocks B. subtilis Sfp PPTase activity. Q9F4F7. Biochemical Sfp PPTase activity, qHTS. Potency, µM, hits mostly inhibitors. 3.5% of 310,000 active. AID 1490;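 further: the enzyme is Sfp with the accession as filed and its product quenches rhodamine fluorescence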
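Sfp 15 nM + cpd, 15 min RT; start w/ rhodamine-CoA 5 uM, BHQ-2-YbbR 12.5 uM (final); 50 mM Hepes pH 7.6, 10 mM MgCl2, 0.01% NP-40, 0.01% BSA; read 525/598 nm at 0 and 30 min.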
BAZ2B inh – blocks human BAZ2B | Potency, µM (series often up to 114 µM), hits mostly inhibitors | Q9UIF8 | AlphaScreen BAZ2B-H3K14Ac peptide displacement | 4.4% of 360,000 active; further: nearly all actives have a fitted effect of over 60% in size
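Complex of BAZ2B and biotin-H3K14Ac (50 nM apiece) forms over 30 min at RT, then faces library compounds up to 110 uM for another 30 min; AlphaScreen beads added, 20 min dark incubation, luminescence read.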
HP1b binding inh – blocks HP1-beta chromodomain binding to methylated histone tails. P83916. 0.56% of 390,000 active. AlphaScreen HP1-beta / biotin-H3K9me3 peptide binding. Potency, µM (series often up to 114 µM), usual class: inhibitors; further: nearly all actives have a fitted effect of over 70% in size
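Compound inhibition of the preformed complex between 50 nM HP1-beta and 50 nM biotinylated H3K9me3 peptide was read by AlphaScreen. Buffer was PBS pH 7.4 with 0.01% Tween-20. Incubations ran 30 min at room temperature, with 10 ug/mL donor/acceptor beads.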
L3MBTL1 inh – inhibitors of human L3MBTL1 | AlphaScreen L3MBTL1–H3K9me1 peptide binding | AID 485360 | 0.66% of 230,000 active | Potency, µM (titrated, usually from 57.1 µM), usual class: inhibitors; further: nearly all actives have a fitted effect of over 60% in size
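AlphaScreen proximity signal between nickel-chelate acceptor and streptavidin donor beads (final 10 ug/mL) reports binding of 50 nM L3MBTL1 to 75 nM biotin-H3 K9me1 peptide; complex incubated with compounds 30 min at room temperature; cefsulodin titration as control.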
JMJD2A Tudor inh – blocks the human JMJD2A Tudor domain | AlphaScreen JMJD2A-Tudor / H3K4me3 peptide binding | 4.4% of 390,000 active | Potency, µM (highest dose often 114 µM), most hits filed as inhibitors | O75164; further: nearly all actives have a fitted effect of over 50% in size
Target sequence (O75164 whole entry, looked up, the tested form may be a part): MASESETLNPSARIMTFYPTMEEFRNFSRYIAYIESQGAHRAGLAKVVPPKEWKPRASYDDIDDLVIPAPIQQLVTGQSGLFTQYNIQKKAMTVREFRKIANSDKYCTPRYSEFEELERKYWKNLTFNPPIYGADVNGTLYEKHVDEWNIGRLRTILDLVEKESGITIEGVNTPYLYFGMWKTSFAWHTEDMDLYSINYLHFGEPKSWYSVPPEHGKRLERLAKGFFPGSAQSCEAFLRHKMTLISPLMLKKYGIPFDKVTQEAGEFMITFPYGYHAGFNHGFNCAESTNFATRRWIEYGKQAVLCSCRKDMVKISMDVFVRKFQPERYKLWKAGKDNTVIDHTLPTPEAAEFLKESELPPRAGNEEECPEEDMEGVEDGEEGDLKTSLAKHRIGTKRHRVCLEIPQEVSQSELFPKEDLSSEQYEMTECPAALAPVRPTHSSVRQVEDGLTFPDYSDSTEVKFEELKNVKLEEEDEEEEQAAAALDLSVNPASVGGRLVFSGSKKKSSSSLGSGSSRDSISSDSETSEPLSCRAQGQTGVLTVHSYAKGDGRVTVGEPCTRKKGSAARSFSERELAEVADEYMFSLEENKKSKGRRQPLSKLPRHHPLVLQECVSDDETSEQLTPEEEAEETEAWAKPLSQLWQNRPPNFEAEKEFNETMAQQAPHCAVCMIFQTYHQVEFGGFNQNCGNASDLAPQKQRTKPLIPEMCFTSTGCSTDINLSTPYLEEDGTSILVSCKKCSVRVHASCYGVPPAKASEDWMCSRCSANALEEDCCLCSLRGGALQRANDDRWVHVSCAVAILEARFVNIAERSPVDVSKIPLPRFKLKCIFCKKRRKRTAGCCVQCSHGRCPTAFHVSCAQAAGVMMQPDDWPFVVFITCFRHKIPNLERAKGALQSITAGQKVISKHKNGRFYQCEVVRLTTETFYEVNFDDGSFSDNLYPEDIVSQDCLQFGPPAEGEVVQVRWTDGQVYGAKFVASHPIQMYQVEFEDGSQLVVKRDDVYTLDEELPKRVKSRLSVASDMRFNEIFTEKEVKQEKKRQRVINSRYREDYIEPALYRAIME
A number is an active result; i = inactive; ? = inconclusive; nt = no result shown; [ ] = dose if it differs, or a comment. In the library only some 12% were active in any assay of this set; here they are far more common. The call rests on the fitted dose curve; in most records, active means well fitted curve in the direction sought with a large enough effect; inconclusive means small, poorly fitted or top-dose-only effect, or another doubt; inactive means no such curve, though single readings can be large; an effect the other way counts as inactive or inconclusive.

SMILES	G9a inh	Sfp PPTase inh	BAZ2B inh	HP1b binding inh	L3MBTL1 inh	JMJD2A Tudor inh
COc1cccc(N=c2oc3ccccc3cc2-c2nc3ccccc3[nH]2)c1	i[12.7 µM]	i	i	i	i	32µM
O=S(=O)(c1ccc(F)cc1)N1CCC(N2CCCCCC2)CC1	?	i	?	?	i	?
N#Cc1ccccc1OCC(=O)OCC(=O)NC1CCCCCC1	i	nt	i	i	i	i
CCOc1cc(/C=N/NC(=O)CN2CCCCC2)ccc1OCc1ccc(Cl)cc1	i	i	50.1µM	i	i	?
O=C(Cn1cc2c(n1)CCCC2)Nc1cc(C(F)(F)F)ccc1Cl	i	nt	i	i	nt	i
COC(=O)C1=C(CN2CCc3ccccc32)NC(=O)NC1c1cc(C)ccc1C (stereo unspecified)	?	?	50µM	i	i	?
CCc1cc(-c2n[nH]c(C)c2-c2nc3ccccc3n2C)c(O)c(CN2CCN(C)CC2)c1O	44.7µM	i	?	i	i	?
O=C(CCc1ccccc1)NNC(=S)NCCc1ccccc1	i	i	i	?	nt	i
COc1cc(NC(=O)Nc2ccc3c(c2)OCO3)cc(OC)c1OC	?	i	nt	i	nt	i
CC(C)(C)c1ccc(OCCC(=O)Nc2cccc(S(=O)(=O)N3CCCC3)c2)cc1	3.5µM	nt	i	i	i	i
CCOc1ccc(C(=O)Nc2ccc(-c3nc4cc(CC)ccc4o3)cc2)cc1	i	nt	i	i	nt	i
COc1ccc(C(=O)C2CCCN(C(=O)c3ccc(CSC)o3)C2)cc1F (stereo unspecified)	32µM	?	i	i	nt	i
CCCCOC(=O)C(C)Nc1n[nH]c(=S)[nH]c1=O (stereo unspecified)	?	50µM	?	i	nt	11µM
O=c1[nH]c(NNC(=S)NC2CCCCC2)nc2c1C1(CCCC1)Cc1ccccc1-2	i[12.7 µM]	79.4µM	i	i	nt	?
COc1ccc(C2Nc3ccccc3C(=O)N2Cc2ccco2)cc1 (stereo unspecified)	nt	nt	nt	i	nt	i
CCc1cccc(CC)c1NC(=S)NCCc1c(C)[nH]c2ccc(C)cc12	40µM	i	28µM	i	i	32µM
C[C@@]12CCC3c4ccc(OC5C=CC(c6ccccc6)OC5CO)cc4CCC3C1CCC2=O (stereo partly specified)	nt	i	nt	nt	nt	nt
CCOC(=O)N1CCc2c(sc(NCc3ccc(N(CC)CC)cc3)c2C(=O)Nc2cc(OC)ccc2OC)C1	7.1µM	nt	7.9µM	?	nt	?
CCCCOc1cccc(C(=O)O)c1	i[12.7 µM]	i	i	i	nt	i
CCNc1cccc(S(=O)(=O)N2CCCN(S(=O)(=O)c3ccc4c(c3)OCCO4)CC2)c1	nt	nt	nt	nt	nt	i
O=C(CCC1CCCN(C(=O)c2cncs2)C1)NCc1ccc(F)c(F)c1 (stereo unspecified)	i[12.7 µM]	i	i	?	i	25.1µM
O=C(Nc1cc(C(F)(F)F)ccc1Cl)[C@H](O)CCc1ccccc1	nt	nt	nt	nt	nt	i
CN(C)c1ccc(-n2cccc2/C=C/[N+](=O)[O-])cc1	22µM	?	16µM	45µM	nt	25µM
O=C(NCCSc1ncc(-c2ccc(F)cc2)[nH]1)c1ccco1	50.1µM	nt	i	i	i	i
CCN1CCN(c2ncc3c(n2)CCN(Cc2ccc(OC)c(OC)c2)C3)CC1	i[12.7 µM]	nt	i	i	nt	i
CC(C)n1nnc2cc(C(=O)O)ccc21	i	i	nt	nt	nt	nt
CC(C)NS(=O)(=O)c1ccc(NC(=O)Cc2cccs2)cc1	i	i	i	i	i	i
CC(=O)Nc1cc2c(cc1C(=O)c1ccccc1)OCCO2	i	i	i	i	i	i
COc1cccc(Cn2c(=O)c(C)nc3cnc(N4CCOCC4)nc32)c1	i[12.7 µM]	i	nt	nt	nt	nt

Screening data deposited in PubChem by National Center for Advancing Translational Sciences (NCATS).
